Results reported in the supplement of paper PMC10849652.
The full data set covers some 8,800 targets. This sample favours those with a hit. About 0.5% of all pairs of compound and target were hits.

Assays:
Assay in all cases: log2 fold change, soluble protein after heating vs DMSO (PISA); higher = thermal stabilisation; K562 lysate, 10 uM; active = over 0.2 and 3.5 SD of the protein, either way, in both replicates (recomputed)
ibrutinib = compound: C=CC(=O)N1CCC[C@@H](n2nc(-c3ccc(Oc4ccccc4)cc3)c3c(N)ncnc32)C1 [ibrutinib]
Procedure, shortened: (§1)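 The values are log-two fold changes in thermal stability compared with solvent controls and come from duplicates. They were obtained by TMTpro 16plex LC-MS/MS, with channel sums equalised, on the supernatant after 21,000xg for 90 min. That supernatant came from crude K562 extract at 1 mg/mL protein treated with 10 μM compound for 30 min, heated for 3 min across 48°C-58°C, pooled and brought to 0.5% NP-40 at 4°C.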

[1] = compound: CC(=O)c1cnc2ccc(-c3cc(Cl)c(O)c(Cl)c3)nc2c1N[C@H]1CC[C@H](CN(C)C)CC1
Procedure, shortened: as §1

ralimetinib = compound: CC(C)(C)Cn1c(N)nc2ccc(-c3[nH]c(C(C)(C)C)nc3-c3ccc(F)cc3)nc21 [ralimetinib]
Procedure, shortened: as §1

[2] = compound: CC(C)(O)CC(=O)NCCn1ccc2ncnc(Nc3ccc(Oc4cccc(C(F)(F)F)c4)c(Cl)c3)c21
Procedure, shortened: as §1

[3] = compound: CC(C)C1=C2N=C(C=C(N2N=C1)NCC3=CC=CC=C3)NCCCCCCN
Procedure, shortened: as §1

[4] = compound: CC1=C(C(CC(=O)N1)C2=CC=C(C=C2)C(F)(F)F)C(=O)NC3=C(C=C4C(=C3)C=NN4)F
Procedure, shortened: as §1

[5] = compound: CC1=C(C=C(C=C1)NC(=O)C2=CC(=CC=C2)C(C)(C)C#N)NC3=CC4=C(C=C3)N=CN(C4=O)C
Procedure, shortened: as §1

[6] = compound: CC1=C(C=C(C=C1)NC(=O)C2=CC(=CC=C2)N(C)C)NC(=O)C3=CC=C(C=C3)O
Procedure, shortened: as §1

[7] = compound: CC1=CC=C(C=C1)SC2=C3C=C(SC3=CN=C2)C(=O)N
Procedure, shortened: as §1

[8] = compound: CC1=C(C2=C(C=C1)C(=O)C3=CC=CC=C3N2CCCN)C
Procedure, shortened: as §1

Measured: log2 fold change

SNUPN (UniProt O95149)
UniProt O95149, sequence (O95149 whole entry, looked up): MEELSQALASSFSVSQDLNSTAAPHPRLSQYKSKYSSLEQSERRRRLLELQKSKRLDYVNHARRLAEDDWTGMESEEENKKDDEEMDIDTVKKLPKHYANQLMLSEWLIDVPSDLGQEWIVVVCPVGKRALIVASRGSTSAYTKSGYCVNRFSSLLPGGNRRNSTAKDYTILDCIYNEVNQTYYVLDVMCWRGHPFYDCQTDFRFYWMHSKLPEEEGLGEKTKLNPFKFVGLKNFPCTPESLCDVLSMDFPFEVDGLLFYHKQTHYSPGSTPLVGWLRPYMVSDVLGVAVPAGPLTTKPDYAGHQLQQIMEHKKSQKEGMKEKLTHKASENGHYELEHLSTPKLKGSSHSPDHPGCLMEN
inactive: ibrutinib -0.072 | [1] 0.001 | ralimetinib -0.008 | [2] -0.068 | [3] -0.116 | [4] -0.065 | [5] 0.001 | [6] -0.036 | [7] 0.027

SNCA (UniProt P37840)
inactive: ibrutinib 0.102 | [1] -0.148 | ralimetinib 0.028 | [2] 0.02 | [3] 0.013 | [4] 0.036 | [8] -0.068 | [5] -0.042 | [6] -0.059 | [7] 0.028

SNAP23 (UniProt O00161)
inactive: ibrutinib 0.021 | [1] -0.003 | ralimetinib -0.01 | [2] 0.01 | [3] -0.04 | [4] -0.015 | [8] 0.045 | [5] 0.015 | [6] -0.013 | [7] 0.011

SSX5 isoform 2 (UniProt O60225)
inactive: ibrutinib -0.081 | [1] 0.028 | ralimetinib 0 | [2] 0.032 | [3] -0.261 | [4] -0.089 | [6] -0.018 | [7] -0.003

SMIM1 (UniProt B2RUZ4)
UniProt B2RUZ4, sequence (B2RUZ4 whole entry, looked up): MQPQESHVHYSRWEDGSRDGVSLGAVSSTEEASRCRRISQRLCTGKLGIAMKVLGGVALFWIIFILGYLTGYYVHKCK
inactive: ibrutinib 0.018 | [1] 0.005 | ralimetinib 0.054 | [2] 0.036 | [3] 0.081 | [4] -0.132 | [5] -0.042 | [6] -0.021 | [7] 0.058

STN1 (UniProt Q9H668)
inactive: ibrutinib 0.133 | [1] -0.187 | ralimetinib 0.151 | [2] -0.071 | [3] -0.056 | [4] 0.106 | [5] -0.016 | [6] 0.051 | [7] 0.035

SH3BP2 isoform 4 (UniProt P78314)
inactive: ibrutinib 0.096 | [1] -0.084 | ralimetinib 0.07 | [2] 0.137 | [3] -0.004 | [8] -0.297 | [5] 0.03 | [6] -0.126 | [7] 0.073

SH3BGRL2 (UniProt Q9UJC5)
UniProt Q9UJC5, sequence (Q9UJC5 whole entry, looked up): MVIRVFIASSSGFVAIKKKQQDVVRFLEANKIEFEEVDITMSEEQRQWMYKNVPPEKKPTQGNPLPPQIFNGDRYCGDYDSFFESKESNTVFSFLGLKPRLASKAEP
inactive: ibrutinib -0.014 | [1] 0.027 | ralimetinib 0.006 | [2] -0.014 | [3] 0.035 | [4] 0.03 | [8] -0.004 | [5] 0.036 | [6] -0.072 | [7] 0.053

SZT2 (UniProt Q5T011)
inactive: ibrutinib -0.225 | [1] -0.102 | ralimetinib 0.14 | [2] -0.07 | [3] -0.135 | [4] 0.076 | [8] 0.126 | [6] -0.134 | [7] 0.105

SRSF2 (UniProt Q01130)
UniProt Q01130, sequence (Q01130 whole entry, looked up): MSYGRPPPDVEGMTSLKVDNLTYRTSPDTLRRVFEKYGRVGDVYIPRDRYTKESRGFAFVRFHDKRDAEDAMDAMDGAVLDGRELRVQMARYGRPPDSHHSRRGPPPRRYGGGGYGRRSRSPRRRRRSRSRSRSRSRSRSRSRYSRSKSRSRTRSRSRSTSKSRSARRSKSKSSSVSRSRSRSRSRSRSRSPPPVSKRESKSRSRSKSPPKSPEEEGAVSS
inactive: ibrutinib 0.021 | [1] -0.009 | ralimetinib 0.034 | [2] -0.065 | [3] -0.013 | [4] -0.021 | [8] -0.015 | [5] 0.016 | [6] 0.028 | [7] -0.018

SPPL2A (UniProt Q8TCT8)
UniProt Q8TCT8, sequence (Q8TCT8 whole entry, looked up): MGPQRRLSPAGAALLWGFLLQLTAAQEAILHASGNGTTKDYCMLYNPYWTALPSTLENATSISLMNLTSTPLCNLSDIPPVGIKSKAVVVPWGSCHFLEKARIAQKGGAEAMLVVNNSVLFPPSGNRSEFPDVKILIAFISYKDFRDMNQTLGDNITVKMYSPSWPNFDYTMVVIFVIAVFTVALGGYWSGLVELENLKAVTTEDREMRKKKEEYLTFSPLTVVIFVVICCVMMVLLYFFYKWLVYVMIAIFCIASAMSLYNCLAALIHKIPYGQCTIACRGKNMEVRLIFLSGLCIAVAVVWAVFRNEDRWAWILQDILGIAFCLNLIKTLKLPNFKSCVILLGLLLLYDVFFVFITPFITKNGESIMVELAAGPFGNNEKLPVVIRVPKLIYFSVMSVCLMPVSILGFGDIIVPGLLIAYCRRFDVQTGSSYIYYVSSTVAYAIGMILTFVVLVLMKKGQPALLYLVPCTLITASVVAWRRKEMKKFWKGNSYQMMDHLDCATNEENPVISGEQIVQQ
inactive: ibrutinib -0.081 | [1] 0.154 | ralimetinib -0.152 | [2] -0.219 | [3] 0.004 | [5] 0.138 | [6] 0.091 | [7] -0.008

SPAG1 (UniProt Q07617)
inactive: ibrutinib 0.034 | [1] 0.282 | ralimetinib -0.017 | [2] -0.17 | [5] 0.15 | [6] 0.079 | [7] -0.198

SLCO4A1 (UniProt Q96BD0)
inactive: ibrutinib 0.081 | [4] 0.115

SLC22A18 (UniProt Q96BI1)
UniProt Q96BI1, sequence (Q96BI1 whole entry, looked up): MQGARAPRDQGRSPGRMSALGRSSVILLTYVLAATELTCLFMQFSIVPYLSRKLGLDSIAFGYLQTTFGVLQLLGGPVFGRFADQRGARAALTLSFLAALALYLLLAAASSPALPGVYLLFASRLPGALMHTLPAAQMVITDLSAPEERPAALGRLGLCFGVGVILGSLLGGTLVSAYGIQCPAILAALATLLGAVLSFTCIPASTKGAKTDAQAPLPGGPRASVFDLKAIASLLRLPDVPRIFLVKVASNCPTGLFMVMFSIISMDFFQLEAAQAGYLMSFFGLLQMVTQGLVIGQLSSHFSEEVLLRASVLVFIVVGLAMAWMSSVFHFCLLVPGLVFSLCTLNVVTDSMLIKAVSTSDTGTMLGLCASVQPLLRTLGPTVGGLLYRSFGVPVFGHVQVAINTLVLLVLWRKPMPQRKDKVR
inactive: ibrutinib 0.099 | [1] -0.047 | [3] 0.049 | [5] 0.02 | [7] 0.011

SKP2 (UniProt Q13309)
inactive: [1] -0.137 | ralimetinib 0.137 | [2] 0.045 | [3] 0.058 | [4] -0.041 | [8] 0.023 | [5] -0.097 | [6] -0.015
active: [7] -0.576

STAR (UniProt P49675)
inactive: ralimetinib -0.139 | [2] 0.02 | [3] 0.073 | [4] -0.027 | [8] -0.052 | [5] -0.049 | [6] -0.039

STK38L (UniProt Q9Y2H1)
inactive: ralimetinib -0.069 | [2] 0.021 | [3] -0.019 | [4] -0.024 | [8] -0.019 | [5] 0 | [6] 0.056

TAOK2 isoform 2 (UniProt Q9UL54)
inactive: [4] 0.034

SLC25A36 (UniProt Q96CQ1)
UniProt Q96CQ1, sequence (Q96CQ1 whole entry, looked up): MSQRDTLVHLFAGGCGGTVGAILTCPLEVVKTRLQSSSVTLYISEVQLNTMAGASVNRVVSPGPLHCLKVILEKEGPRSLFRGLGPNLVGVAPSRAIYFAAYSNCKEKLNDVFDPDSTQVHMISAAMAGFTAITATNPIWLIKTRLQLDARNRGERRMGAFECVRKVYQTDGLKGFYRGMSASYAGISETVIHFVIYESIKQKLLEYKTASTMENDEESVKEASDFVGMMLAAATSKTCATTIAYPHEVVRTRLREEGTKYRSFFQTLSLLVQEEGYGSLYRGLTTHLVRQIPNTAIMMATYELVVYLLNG
inactive: [1] -0.012 | ralimetinib 0.142 | [2] -0.048 | [3] 0.1 | [4] 0.044 | [8] -0.16 | [5] 0.011 | [6] 0.027 | [7] 0.013

SNIP1 (UniProt Q8TAD8)
inactive: [4] -0.062

SLU7 (UniProt O95391)
UniProt O95391, sequence (O95391 whole entry, looked up): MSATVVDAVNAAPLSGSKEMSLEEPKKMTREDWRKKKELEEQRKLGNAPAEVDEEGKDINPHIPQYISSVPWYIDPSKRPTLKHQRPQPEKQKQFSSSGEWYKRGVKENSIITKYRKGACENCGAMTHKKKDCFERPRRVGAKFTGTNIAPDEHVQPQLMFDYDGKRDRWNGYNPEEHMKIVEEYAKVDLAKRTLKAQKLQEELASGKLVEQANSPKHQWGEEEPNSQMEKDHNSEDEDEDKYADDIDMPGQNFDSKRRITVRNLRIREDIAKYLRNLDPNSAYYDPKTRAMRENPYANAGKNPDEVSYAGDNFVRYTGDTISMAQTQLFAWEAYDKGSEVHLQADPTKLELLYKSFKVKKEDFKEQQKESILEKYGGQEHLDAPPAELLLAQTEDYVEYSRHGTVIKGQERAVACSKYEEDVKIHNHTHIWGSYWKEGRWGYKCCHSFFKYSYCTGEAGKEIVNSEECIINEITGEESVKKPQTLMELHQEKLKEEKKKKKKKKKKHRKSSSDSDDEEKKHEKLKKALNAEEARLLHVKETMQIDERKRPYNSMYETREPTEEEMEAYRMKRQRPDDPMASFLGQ
inactive: ibrutinib -0.084 | ralimetinib -0.013 | [2] -0.018 | [3] 0.045 | [4] -0.029 | [8] -0.015 | [5] 0 | [6] -0.031

SLC35A3 isoform 2 (UniProt Q9Y2D2)
UniProt Q9Y2D2, sequence (Q9Y2D2 whole entry, looked up): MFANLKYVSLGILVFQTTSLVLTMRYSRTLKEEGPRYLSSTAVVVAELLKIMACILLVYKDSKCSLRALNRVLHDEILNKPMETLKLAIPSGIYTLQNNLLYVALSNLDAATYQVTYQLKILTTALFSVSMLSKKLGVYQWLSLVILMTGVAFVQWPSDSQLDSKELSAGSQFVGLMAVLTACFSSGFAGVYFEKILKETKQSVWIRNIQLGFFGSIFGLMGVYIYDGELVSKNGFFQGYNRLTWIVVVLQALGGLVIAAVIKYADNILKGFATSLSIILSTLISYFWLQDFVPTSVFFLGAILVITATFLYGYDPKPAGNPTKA
inactive: [1] -0.034 | ralimetinib -0.027 | [2] 0.234 | [3] -0.027 | [4] -0.133 | [5] 0.111 | [6] -0.025 | [7] 0.051

STK17B (UniProt O94768)
UniProt O94768, sequence (O94768 whole entry, looked up): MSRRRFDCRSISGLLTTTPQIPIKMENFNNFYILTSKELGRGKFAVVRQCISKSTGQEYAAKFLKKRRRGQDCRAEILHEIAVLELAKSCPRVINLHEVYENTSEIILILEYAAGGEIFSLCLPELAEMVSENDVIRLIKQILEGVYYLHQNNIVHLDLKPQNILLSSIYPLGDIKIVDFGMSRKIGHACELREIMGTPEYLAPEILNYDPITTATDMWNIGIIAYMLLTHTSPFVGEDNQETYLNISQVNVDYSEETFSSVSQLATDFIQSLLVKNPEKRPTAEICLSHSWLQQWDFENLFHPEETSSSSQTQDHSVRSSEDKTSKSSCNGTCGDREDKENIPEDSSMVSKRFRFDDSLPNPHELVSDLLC
inactive: ralimetinib 0.104 | [2] -0.004 | [3] 0.162 | [4] 0.054 | [8] -0.102 | [5] 0.147 | [6] 0.07

SNAP23 isoform 2 (UniProt O00161)
inactive: [1] -0.045 | ralimetinib -0.071 | [2] 0.095 | [3] -0.029 | [4] 0.306 | [6] 0.027 | [7] 0.028

SLC40A1 (UniProt Q9NP59)
inactive: [1] -0.028 | ralimetinib -0.037 | [2] -0.096 | [3] 0.042 | [4] -0.017 | [8] 0.049 | [5] -0.034 | [6] 0.041 | [7] -0.055

SNAPC2 (UniProt Q13487)
inactive: ibrutinib 0.092 | ralimetinib 0.002 | [2] -0.029 | [3] -0.032 | [4] -0.073 | [8] -0.071 | [5] -0.008 | [6] 0.011

SLC39A13 (UniProt Q96H72)
inactive: ralimetinib 0.004 | [2] -0.137 | [3] -0.003 | [6] 0.25

SNRPD2 (UniProt K7EJB5)
inactive: [1] -0.004 | ralimetinib 0.142 | [2] -0.075 | [3] 0.014 | [4] 0.052 | [8] -0.022 | [5] -0.011 | [6] 0.069 | [7] -0.01

TAF11 (UniProt Q15544)
inactive: [1] -0.013 | ralimetinib 0.027 | [2] 0.008 | [4] 0.015 | [8] 0.115 | [5] 0.052 | [6] 0.072 | [7] -0.114

SURF2 (UniProt Q15527)
inactive: ibrutinib 0.001 | [1] -0.019 | ralimetinib -0.147 | [2] -0.038 | [4] 0.103 | [8] 0.018 | [5] 0.026 | [6] 0.031 | [7] -0.02

STK17A (UniProt Q9UEE5)
inactive: [4] 0.213

SMARCA4 isoform 4 (UniProt P51532)
inactive: [1] 0.044 | ralimetinib 0.051 | [2] -0.022 | [3] -0.337 | [4] 0.093 | [8] -0.018 | [5] -0.107 | [6] 0.192 | [7] 0.041

STK26 isoform 3 (UniProt Q9P289)
inactive: [8] -0.157 | [5] -0.146

TAOK2 (UniProt Q9UL54)
inactive: ibrutinib -0.009 | [1] 0.151 | ralimetinib -0.035 | [2] -0.033 | [4] -0.072 | [8] -0.053 | [5] -0.037 | [6] -0.044 | [7] 0.024

SHB (UniProt Q15464)
UniProt Q15464, sequence (Q15464 whole entry, looked up): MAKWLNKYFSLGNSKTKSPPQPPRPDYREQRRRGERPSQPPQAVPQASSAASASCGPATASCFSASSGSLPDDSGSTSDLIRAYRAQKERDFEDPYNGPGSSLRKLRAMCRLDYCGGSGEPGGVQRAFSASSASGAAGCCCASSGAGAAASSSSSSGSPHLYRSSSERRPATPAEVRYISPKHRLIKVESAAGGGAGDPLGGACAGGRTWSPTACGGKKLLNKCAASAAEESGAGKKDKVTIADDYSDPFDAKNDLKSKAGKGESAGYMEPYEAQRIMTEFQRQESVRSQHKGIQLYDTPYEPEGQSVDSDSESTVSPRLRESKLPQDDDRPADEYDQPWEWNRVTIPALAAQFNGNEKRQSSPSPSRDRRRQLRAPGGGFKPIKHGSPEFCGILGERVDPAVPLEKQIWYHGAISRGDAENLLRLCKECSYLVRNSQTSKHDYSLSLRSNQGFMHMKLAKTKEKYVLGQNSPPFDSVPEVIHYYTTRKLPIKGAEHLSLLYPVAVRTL
inactive: [1] -0.023 | ralimetinib 0.023 | [2] -0.025 | [3] -0.009 | [8] -0.01 | [5] 0.023 | [6] -0.012 | [7] 0.05

SRC isoform 2 (UniProt P12931)
inactive: [1] -0.061 | ralimetinib -0.035 | [2] 0.075 | [3] 0.052 | [8] 0.07 | [6] 0.042 | [7] 0

SLC12A6 isoform 2 (UniProt Q9UHW9)
inactive: [1] 0.016 | ralimetinib -0.01 | [2] 0.017 | [3] -0.018 | [8] 0.027 | [5] 0.063 | [6] -0.006 | [7] 0.122

SLC41A1 (UniProt Q8IVJ1)
UniProt Q8IVJ1, sequence (Q8IVJ1 whole entry, looked up): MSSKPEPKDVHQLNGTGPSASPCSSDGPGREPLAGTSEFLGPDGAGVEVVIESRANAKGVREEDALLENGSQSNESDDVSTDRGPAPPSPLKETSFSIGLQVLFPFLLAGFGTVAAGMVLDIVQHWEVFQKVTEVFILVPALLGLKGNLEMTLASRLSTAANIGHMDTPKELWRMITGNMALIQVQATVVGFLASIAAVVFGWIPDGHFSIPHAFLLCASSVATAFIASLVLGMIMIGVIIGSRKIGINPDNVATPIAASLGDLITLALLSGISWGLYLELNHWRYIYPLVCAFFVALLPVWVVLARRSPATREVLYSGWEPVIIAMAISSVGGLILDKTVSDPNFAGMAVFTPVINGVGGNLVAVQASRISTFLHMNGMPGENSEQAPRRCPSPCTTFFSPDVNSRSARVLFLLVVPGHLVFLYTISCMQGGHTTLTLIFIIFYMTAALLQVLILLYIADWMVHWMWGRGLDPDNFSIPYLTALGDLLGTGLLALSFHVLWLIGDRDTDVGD
inactive: [1] 0.007 | ralimetinib -0.003 | [2] 0.112 | [3] -0.037 | [4] -0.023 | [5] -0.081 | [6] 0.09 | [7] 0.041

STAU1 isoform 3 (UniProt O95793)
inactive: ibrutinib -0.094 | [3] 0.028 | [4] 0.012 | [5] -0.064

SPA17 (UniProt Q15506)
inactive: ibrutinib 0.056 | [1] 0.028 | ralimetinib 0.006 | [2] -0.098 | [8] 0.051 | [5] -0.053 | [6] 0.026 | [7] -0.058

TAF1B (UniProt Q53T94)
UniProt Q53T94, sequence (Q53T94 whole entry, looked up): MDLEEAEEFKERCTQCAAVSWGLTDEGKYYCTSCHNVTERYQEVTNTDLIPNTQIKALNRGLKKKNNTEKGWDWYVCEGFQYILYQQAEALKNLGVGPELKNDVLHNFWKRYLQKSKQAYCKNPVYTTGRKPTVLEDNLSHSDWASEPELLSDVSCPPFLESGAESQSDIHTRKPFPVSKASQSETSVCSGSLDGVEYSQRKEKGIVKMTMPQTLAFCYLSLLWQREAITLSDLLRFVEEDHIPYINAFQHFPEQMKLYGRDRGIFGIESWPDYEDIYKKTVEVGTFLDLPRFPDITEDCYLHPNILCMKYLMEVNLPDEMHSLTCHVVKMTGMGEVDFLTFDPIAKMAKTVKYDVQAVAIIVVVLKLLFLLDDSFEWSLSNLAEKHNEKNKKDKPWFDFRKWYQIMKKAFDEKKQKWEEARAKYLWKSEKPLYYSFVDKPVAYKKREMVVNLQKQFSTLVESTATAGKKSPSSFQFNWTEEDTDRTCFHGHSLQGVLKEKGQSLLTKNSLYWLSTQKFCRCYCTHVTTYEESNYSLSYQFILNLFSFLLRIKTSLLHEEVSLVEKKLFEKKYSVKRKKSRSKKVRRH
inactive: ibrutinib -0.156 | [1] 0.095 | ralimetinib 0.043 | [2] -0.112 | [4] 0.419 | [8] -0.101 | [5] 0.032 | [6] 0.006 | [7] 0.138

SIN3B (UniProt O75182)
inactive: [4] 0.19 | [5] 1.04

SMPD2 (UniProt O60906)
inactive: [1] 0.01 | ralimetinib -0.03 | [2] 0.067 | [3] 0.388 | [8] 0.077 | [6] -0.113 | [7] 0.058
